Test results from PubChem BioAssay (NCI).
The panel holds about 79,000 compounds, 15% with a hit somewhere; the sample as a whole holds those more often. Active and inactive are the calls of the source. Rule as the data show it: active = growth inhibition above about 70%; inactive = the rest.

Assays:
[1] = NCI Yeast Anticancer Drug Screen. Data for the rad50 strain (AID 155);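 also: 0% = growth of vehicle-only cultures of the same strain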; conditions: S. cerevisiae rad50 strain growth inhibition, stronger effect = higher value
Summary of the method: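 Compounds were tested on a yeast strain with an engineered DNA damage repair alteration; the reported value is growth inhibition normalised to vehicle treatment.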

[2] = NCI Yeast Anticancer Drug Screen. Data for the mec2-1 strain (AID 157); conditions: S. cerevisiae mec2-1 strain, stronger effect = higher value
Summary of the method: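 Readout is yeast growth inhibition, normalised to vehicle-treated controls, in the mec2-1 strain exposed to compound.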

[3] = NCI Yeast Anticancer Drug Screen. Data for the sgs1 mgt1 strain (AID 161);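 also: 0% = growth of cultures given vehicle only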; conditions: S. cerevisiae sgs1 mgt1 strain, stronger effect = higher value
Summary of the method: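 Percent growth inhibition was derived by comparing compound-exposed mutant yeast with vehicle-exposed cultures. The strain carries alterations in DNA damage repair.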

[4] = NCI Yeast Anticancer Drug Screen. Data for the cln2 rad14 strain (AID 165);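 also: 0% = growth equal to vehicle treated cultures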; conditions: S. cerevisiae cln2 rad14 strain, stronger effect = higher value
Summary of the method: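 Relative to vehicle controls, growth inhibition of compound-treated cln2 rad14 yeast was recorded.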

[5] = NCI Yeast Anticancer Drug Screen. Data for the bub3 strain (AID 167); conditions: S. cerevisiae bub3 mutant strain, stronger effect = higher value
Summary of the method: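 Growth of a checkpoint-deficient yeast mutant is measured after compound exposure. Values represent inhibition relative to vehicle.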

[6] = NCI Yeast Anticancer Drug Screen. Data for the mlh1 rad18 strain (AID 175); conditions: S. cerevisiae mlh1 rad18 strain growth inhibition, stronger effect = higher value
Summary of the method: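 Test agents were incubated with a yeast strain of defined genotype (DNA damage repair defect). Inhibition of growth was derived by comparison with vehicle-exposed cultures.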

[7] = at 5.0 µM (retest, dose inferred, filed as 0.5)
[8] = at 50.0 µM (retest, dose inferred, filed as 5.0)

Measured: growth inhibition

Cc1c2ccccc2c(CSC(=N)N)c2ccccc12
inactive: [1]; [7] 47% | [2]; [7] 22% | [3]; [7] 9% | [4]; [7] 26% | [5]; [7] 7% | [6]; [7] 30%
active: [1]; [8] 99% | [1]; at 50.0 µM 99.5% | [2]; [8] 99% | [2]; at 50.0 µM 99.7% | [3]; [8] 98% | [3]; at 50.0 µM 99.5% | [4]; [8] 99% | [4]; at 50.0 µM 99.5% | [5]; [8] 99% | [5]; at 50.0 µM 99.4% | [6]; [8] 99% | [6]; at 50.0 µM 99.7%

C/C=C(\C)C(=O)O[C@@H]1CC(C)(C)CC2C3=CCC4[C@]56CC[C@](O)(OC5)C(C)(C)C6CC[C@@]4(C)C3(C)CC[C@]21C(=O)O (stereo not given in full)
active: [1]; [8] 90% | [1]; at 50.0 µM 86.5% | [2]; [8] 88% | [2]; at 50.0 µM 84.7% | [3]; [8] 93% | [3]; at 50.0 µM 87.2% | [4]; [7] 73% | [4]; [8] 94% | [4]; at 50.0 µM 78.8% | [5]; [7] 70% | [5]; [8] 96% | [5]; at 50.0 µM 81.8% | [6]; [8] 94% | [6]; at 50.0 µM 81.2%
inactive: [1]; [7] 53% | [2]; [7] 67% | [3]; [7] 55% | [6]; [7] 69%

Nc1ccc(-c2nc3ccccc3s2)cc1Br
inactive: [1]; [7] 33% | [1]; at 50.0 µM 8% | [2]; [7] 24% | [2]; at 50.0 µM 18.8% | [3]; [7] 31% | [3]; at 50.0 µM 21.1% | [4]; [7] 27% | [4]; [8] 63% | [4]; at 50.0 µM 10.8% | [5]; [7] 28% | [5]; at 50.0 µM 52% | [6]; [7] 34% | [6]; at 50.0 µM 55.9%
active: [1]; [8] 74% | [2]; [8] 77% | [3]; [8] 97% | [5]; [8] 96% | [6]; [8] 88%

CC(=O)N(c1ccccc1)c1nc2ccccc2s1
active: [5]; at 50.0 µM 75.7%
inactive: [1]; [7] -8% | [1]; [8] 1% | [1]; at 50.0 µM -41.2% | [2]; [7] -4% | [2]; [8] -4% | [2]; at 50.0 µM -22.9% | [3]; [7] -6% | [3]; [8] -4% | [3]; at 50.0 µM -22.6% | [4]; [7] -2% | [4]; [8] -6% | [4]; at 50.0 µM -42.6% | [5]; [7] 30% | [5]; [8] 59% | [6]; [7] -25% | [6]; [8] -51% | [6]; at 50.0 µM -30.3%

CCN(CC)CCCNc1c(O)cc(C)c2sc3ccccc3c(=O)c12
inactive: [1]; [7] 17% | [2]; [7] 6% | [3]; [7] 4% | [4]; [7] 12% | [5]; [7] 14% | [6]; [7] 6%
active: [1]; [8] 98% | [1]; at 50.0 µM 98.7% | [2]; [8] 99% | [2]; at 50.0 µM 99.2% | [3]; [8] 99% | [3]; at 50.0 µM 99% | [4]; [8] 96% | [4]; at 50.0 µM 98.3% | [5]; [8] 95% | [5]; at 50.0 µM 98.4% | [6]; [8] 98% | [6]; at 50.0 µM 98.8%

CCCCC(=O)N/N=C/c1ccc([N+](=O)[O-])s1
inactive: [1]; [7] 9% | [2]; [7] 7% | [3]; [7] 8% | [4]; [7] 1% | [4]; [8] 38% | [5]; [7] -2% | [6]; [7] 7%
active: [1]; [8] 93% | [1]; at 50.0 µM 97% | [2]; [8] 94% | [2]; at 50.0 µM 96% | [3]; [8] 95% | [3]; at 50.0 µM 94.5% | [4]; at 50.0 µM 90.8% | [5]; [8] 94% | [5]; at 50.0 µM 95.7% | [6]; [8] 97% | [6]; at 50.0 µM 97%

COC(=O)c1cccc2cccc(C(=O)Nc3ccc(Cl)cc3)c12
active: [1]; [8] 99% | [1]; at 50.0 µM 90.2% | [2]; [8] 100% | [2]; at 50.0 µM 93% | [3]; [8] 100% | [3]; at 50.0 µM 92.3% | [4]; [8] 99% | [4]; at 50.0 µM 92% | [5]; [7] 82% | [5]; [8] 82% | [5]; at 50.0 µM 91.9% | [6]; [7] 87% | [6]; [8] 99% | [6]; at 50.0 µM 90.3%
inactive: [1]; [7] 68% | [2]; [7] 67% | [3]; [7] 58% | [4]; [7] 42%

C=C1C(=O)OC2CC1C(O)C/C(C)=C/CC/C(C)=C/C(O)CC2C (stereo not given)
inactive: [1]; [7] 18% | [1]; at 50.0 µM -4.95% | [2]; [7] 19% | [2]; at 50.0 µM -20.6% | [3]; [7] 15% | [3]; [8] 54% | [3]; at 50.0 µM 9.6% | [4]; [7] 11% | [4]; [8] 46% | [4]; at 50.0 µM -5% | [5]; [7] 26% | [5]; at 50.0 µM -7.7% | [6]; [7] 48%
active: [1]; [8] 70% | [2]; [8] 84% | [5]; [8] 84% | [6]; [8] 95% | [6]; at 50.0 µM 83.5%

O=C1CCC/C(c2ccccc2)=N\N=C/1c1ccccc1
inactive: [1]; [7] 7% | [1]; [8] 12% | [1]; at 50.0 µM 54.8% | [2]; [7] 10% | [2]; [8] 16% | [2]; at 50.0 µM -6.6% | [3]; [7] 10% | [3]; [8] 34% | [3]; at 50.0 µM 21.6% | [4]; [7] 8% | [4]; [8] 12% | [4]; at 50.0 µM -5.1% | [5]; [7] 11% | [5]; [8] 33% | [5]; at 50.0 µM 24.3% | [6]; [7] 4% | [6]; [8] 18% | [6]; at 50.0 µM 23.6%

CCCCCCCCCCCCCC(=O)OCC[N+](C)(C)C
inactive: [1]; [7] 26% | [2]; [7] 27% | [3]; [7] 41% | [4]; [7] 32% | [5]; [7] 40% | [6]; [7] 34%
active: [1]; [8] 98% | [1]; at 50.0 µM 90.2% | [2]; [8] 99% | [2]; at 50.0 µM 92.5% | [3]; [8] 99% | [3]; at 50.0 µM 92.9% | [4]; [8] 98% | [4]; at 50.0 µM 88.8% | [5]; [8] 99% | [5]; at 50.0 µM 91.5% | [6]; [8] 98% | [6]; at 50.0 µM 90.5%
